Bioassay records: PubChem BioAssay, National Center for Advancing Translational Sciences (NCATS)
RXFP1 antagonist – RXFP1 (human) relaxin receptor antagonism; Q9HBX9; 0.59% of 350,000 active; activity change, negative = inhibition, % at 57.5 µM; HEK293-RXFP1, relaxin-stimulated cAMP HTRF, 30 min; stronger effect = lower value;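 active means activity change of -60% or lower, but not beyond a set lower limit; inconclusive means change between -60% and -40%, or beyond the set limit; inactive means change above -40%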; further: on the % scale 0 is the no-effect control and ±100 the full control effect
gsp antag – antagonists of gsp mutant (McCune-Albright syndrome); gsp-mutant cells, cAMP HTRF, 30 min; Potency, µM (highest dose often 76.9 µM), inactives show at the top dose activity change, negative = inhibition, most hits filed as inhibitors; 0.4% of 340,000 active; calls by dose curve; cell line not stated here;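 further: intracellular cAMP measured with PDE inhibitor Ro 20-1724 present during compound exposure; potency means the concentration at half of the fitted maximal effect; on the % scale 0 is the no-effect control and ±100 the full control effect; nearly all actives have a fitted effect of over 65% in size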
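G418-selected cells were plated in DMEM/10% FBS for 16-24 h at 37C, then treated with compounds plus the PDE inhibitor […] (300 uM solution added) for 30 min at 37C. Intracellular cAMP was measured by HTRF after 30 min lysis at room temperature.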
RXFP1 ag – agonists of human relaxin receptor RXFP1. HEK293T-RXFP1 cAMP TR-FRET, 30 min; response scale: percent of porcine relaxin response, buffer zero. Q9HBX9. AID 2676. Potency, µM (series often up to 57.5 µM), without a hit: at the highest dose activation, most hits filed as activators. 0.3% of 370,000 active; further: potency means the concentration at half of the fitted maximal effect; on the % scale 0 is the no-effect control and ±100 the full control effect; nearly all actives have a fitted effect of over 60% in size
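HEK293 cells stably expressing RXFP1, treated 30 min at 37C with compounds plus PDE4 inhibitor Ro 20174; cAMP measured by HTRF TR-FRET. Normalized to buffer and 29 nM porcine relaxin; EC50 by Hill fit.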
p53 reactivator – re-activators of mutant p53 | 0.063% of 320,000 active | H1299 p53-A138V BP100-luciferase reporter, luminescence, 24 h | Potency, µM (titrated, usually from 92.2 µM), for inactives: at the top dose activity change, positive = activation, hits mostly activators | AID 504706; further: potency means the concentration at half of the fitted maximal effect; % of control where 0% means no effect; nearly all actives have a fitted effect of over 45% in size
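p53-null H1299 cells stably carrying temperature-sensitive p53-A138V and a BP100-luciferase reporter were pinned with compounds (4-point, 1:5 series) and held 24 hrs at 37 deg C. Luminescence was read 10 min after detection reagent.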
gsp ag – gsp mutant agonism; gsp mutant cells, cAMP HTRF, 30 min; Potency, µM (doses to about 76.9 µM), inactives show at the highest dose activation (cAMP increase), hits mostly activators; 0.13% of 340,000 active; AID 624287; active means well fitted activation curve with a large enough effect; inconclusive means small, poorly fitted or top-dose-only effect, or another doubt; inactive means no such curve, though single readings can be large or run the other way; cell line not stated here;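 further: phosphodiesterase inhibitor Ro 20-1724 added with compounds to block cAMP breakdown; potency means the concentration at half of the fitted maximal effect; nearly all actives have a fitted effect of over 60% in size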
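Cells in DMEM/10% FBS with G418 were pretreated with compounds in DMSO plus […] (300 uM stock) for 30 min at 37C. cAMP was measured by HTRF (cAMP-d2 plus anti-cAMP antibody-K) after 30 min at room temperature.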
Tb PFK block – inhibitors of T. brucei phosphofructokinase; O15648; 0.17% of 330,000 active; Potency, µM (series often up to 57.5 µM), for inactives: at the top dose activity, negative = inhibition, actives largely listed as inhibitors; T. brucei PFK, ADP-Glo luminescence;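 further: potency means the concentration at half of the fitted maximal effect; 0% = uninhibited 1x PFK enzyme wells and -100% = no-enzyme wells; nearly all actives have a fitted effect of over 60% in size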
Target sequence (O15648 whole entry, looked up): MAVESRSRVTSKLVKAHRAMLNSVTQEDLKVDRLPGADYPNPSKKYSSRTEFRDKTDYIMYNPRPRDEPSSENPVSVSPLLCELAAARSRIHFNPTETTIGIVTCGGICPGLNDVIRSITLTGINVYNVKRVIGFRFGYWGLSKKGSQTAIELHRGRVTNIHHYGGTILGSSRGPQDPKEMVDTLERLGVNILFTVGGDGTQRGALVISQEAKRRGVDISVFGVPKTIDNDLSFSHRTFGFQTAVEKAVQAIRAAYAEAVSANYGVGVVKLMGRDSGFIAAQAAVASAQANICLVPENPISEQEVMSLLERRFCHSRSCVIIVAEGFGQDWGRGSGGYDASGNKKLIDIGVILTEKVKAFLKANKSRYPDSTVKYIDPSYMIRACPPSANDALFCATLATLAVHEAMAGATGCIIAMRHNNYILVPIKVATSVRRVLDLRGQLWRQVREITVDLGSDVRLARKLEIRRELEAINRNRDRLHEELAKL
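1.25 nM PFK with 0.5 mM F6P and 0.1 mM ATP in 0.1 M TEA pH 8.0, 5 mM MgCl2, incubated 45 min at room temperature; ADP measured by ADP-Glo luminescence; compounds titrated up to 57 uM.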
An asterisk follows results filed as active; u = inconclusive; x = not tested or not shown; ! = not active in a repeat; [ ] = remark or other dose. Shown are actives, neighbours in structure and some others; about 1.1% of the full set was active somewhere. Unless noted, the call rests on the fitted dose curve; in most records, active means well fitted curve in the direction sought with a large enough effect; inconclusive means small, poorly fitted or top-dose-only effect, or another doubt; inactive means no such curve, though single readings can be large; an effect the other way counts as inactive or inconclusive.

SMILES	RXFP1 antagonist	gsp antag	RXFP1 ag	p53 reactivator	gsp ag	Tb PFK block
CC1CC(C)CN(C(=O)CCCn2c(=S)[nH]c3ccccc3c2=O)C1 (stereo unspecified)	-97*	-1%	0%	-17%	-8%	-12%
CC[C@H](C)NC(=O)CCCCCn1c(=S)[nH]c2c([nH]c3ccc(OC)cc32)c1=O	-80*	2%	5%	0%	30%	-6%
COc1ccc(/C=C2/C(=O)N(c3ccccc3)N=C2C)cc1	-61*	-5%	x	x	-5%	x
Nc1ccc(C(=O)N2N=C(c3ccccc3)CC2(O)C(F)(F)F)cc1 (stereo unspecified)	-2	5%	2%	0%	-20%	-11%
Cc1ccc(N(C(=O)c2snc(C(N)=O)c2N)C(C(=O)NCC2CCCO2)c2ccc(C)o2)c(C)c1 (stereo unspecified)	-63*	-20%	2%	-6%	1%[15.4 µM]	0%
Cc1ccccc1NC(=O)Oc1cccc(OC(=O)c2ccccc2)c1	-12	-4%	2%	2%	18%	4%
O=c1oc2c3c(ccc2c2ccccc12)OCN(Cc1ccccc1Cl)C3	2	x	28µM*	x	x	x
NC(=O)c1nsc(C(=O)N(Cc2ccco2)C(C(=O)NCc2ccccc2)c2ccc(O)cc2)c1N (stereo unspecified)	-4	11µM*	-1%	-2%	7%	-5%
Cc1ccc(SCc2cc(=O)[nH]c(N3CCN(Cc4ccccc4)CC3)n2)cc1	-4	2%	1%	-6%	-1%	-1%
CSc1nnc2c3ccccc3n(CCc3ccccc3)c2n1	7	u	1%	-2%	u	0%
COc1ccc2[nH]c(=O)c(CN(CC3CCCO3)C(=O)Nc3ccc(F)cc3)cc2c1 (stereo unspecified)	x	32µM*	-1%	-23%	11%	-1%
c1ccc(C2CC(c3ccccc3)n3ncnc3N2)cc1 (stereo unspecified)	2	2%	1%	-4%	23%	0%
N#Cc1ccc(CN2CCN(C(=O)c3ccc(S(=O)(=O)NCc4ccco4)cc3)CC2)cc1	-14	-15%	1%	6%	0%	0%
Cc1ccc2nc(N/C(=N/S(=O)(=O)c3ccc(F)cc3F)c3ccccc3)sc2c1	-18	-9%	-2%	25%	6%[15.4 µM]	2%
COc1ccc(NC(=O)c2cccc(OC(F)F)c2)cc1Cl	3	-15%	-1%	11%	-106%	-5%
Cc1cccc(C(=O)N(Cc2ccco2)Cc2ccccc2F)c1	-72*	x	-3%	x	x	x
COc1ccccc1NC(=O)c1ccc(C)c(S(=O)(=O)N2CCCCC2)c1	-7	-26%	3%	-1%	-18%[15.4 µM]	7%
CCc1nc(Nc2cccc(O)c2)c2oc3ccccc3c2n1	-76*	-26%	5%	-1%	22%	3%
CCOC(=O)c1c(NC(=O)CSc2ncccn2)sc2c1CC(C)(C)NC2(C)C	1	-7%	3%	14%	16%	5%
COc1ccc(CN2C(=O)c3cccnc3C2=O)cc1S(=O)(=O)NCc1ccc(C)o1	21	7%	16µM*	5%	u	-5%
Fc1ccc(Br)cc1C1C=C(c2ccc(Br)s2)Nc2ncnn21 (stereo unspecified)	-68*	u	9%	-13%	-6%	14%
COc1cc2ccccc2cc1C(=O)Nc1ccc(C)cc1	-16	32µM*	0%	1%	5%	0%
Cc1c(C(=O)OCC2CCCO2)[nH]c2c1C(=O)CC(c1ccc(N(C)C)cc1)C2 (stereo unspecified)	-35	40µM*	-1%	-3%	-26%	1%
O=C(C1CC1)N1N=C(c2cccc(Br)c2)CC1(O)C(F)(F)F (stereo unspecified)	-35	1%	2%	x	-26%[15.4 µM]	3%
COC(=O)c1sc2nc(C)nc(SCC(=O)N3CCC(C(=O)O)CC3)c2c1C	5	0%	u	3%	16µM*	1%
SMILES	RXFP1 antagonist	gsp antag	RXFP1 ag	p53 reactivator	gsp ag	Tb PFK block
CCOC(=O)c1nnn(-c2nonc2N)c1COc1ccccc1	-5	-4%	1%	4%	7%	-5%
Cc1noc(NS(=O)(=O)c2ccc(NC(=O)CSc3n[nH]c(-c4ccccc4)n3)cc2)c1C	7	11%	2%	9%	-10%	21%
CCc1ccc2n(-c3ccc(OC)cc3)c([S-])c(C(=O)Nc3cc(C)cc(C)c3)[n+]2c1	-7	29%	5µM*	1%	10%[15.4 µM]	-4%
CC1CN(C(=S)SCC(=O)c2ccc([N+](=O)[O-])cc2)CC(C)O1 (stereo unspecified)	-14	6%	0%	2%	-27%	0%
Oc1c(C(c2ccco2)N2CCN(C(c3ccccc3)c3ccccc3)CC2)sc2ncnn12 (stereo unspecified)	-9	-25%	1%	4%	-8%	0%
CN(C)c1ccc(C(=O)OCC(=O)c2cccs2)cc1	-9	3%	1%	u	u	0%
O=C(NCc1ccccc1)c1ccc(CSc2ccccc2)o1	7	5%	-2%	-13%	6%	-6%
CCOC(=O)c1sc(=NC(=O)c2ccc(Cl)s2)n(C)c1C	-7	-24%	4%	7%	3%[15.4 µM]	3%
O=C(C1=C(O)C(=O)N(CCN2CCOCC2)C1c1ccc(Cl)cc1)c1cc2ccccc2o1 (stereo unspecified)	10	5%	u	-1%	u	0%
O=C(CSc1nc(-c2ccc(F)cc2)[nH]c1-c1ccc(F)cc1)Nc1ccc2c(c1)OCCO2	u	x	2%	x	x	x
COc1cccc(N2CCN(C(=O)C3CCCN(S(=O)(=O)c4cccc5nsnc45)C3)CC2)c1 (stereo unspecified)	x	x	4%	x	x	x
Cc1c(C(=O)Nc2cccc(Cl)c2)c2ccccn2c1CCc1ccncc1	38	28µM*	5%	21%	-9%[15.4 µM]	4%
Cc1ccccc1C(=O)NC(=S)NCCN1CCOCC1	8	17%	1%	6%	-51%	4%
Cc1ccc(C(=O)N2CCCC(Nc3ccc(C)c(C)c3)C2)c(=O)[nH]1 (stereo unspecified)	-8	-2%	x	x	-56%	x
CC1CCC(C(C)C)C(OC(=O)Cn2c(-c3ccc(Br)cc3)[n+](C)c3ccccc32)C1 (stereo unspecified)	-81*!	7%	0%	-10%	0%[15.4 µM]	-3%
COc1cc(/C=N/N2CCN(c3ccccc3)CC2)cc(OC)c1OC(C)=O	-1	32µM*	0%	4%	-10%	1%
Cn1cccc1/C=N/n1c(-c2ccc(C(C)(C)C)cc2)n[nH]c1=S	-64*	-19%	5%	-6%	-31%	1%
CCc1ccc(NC(=O)C2CCCN(S(=O)(=O)c3cnc[nH]3)C2)cc1 (stereo unspecified)	-116*	10%	-2%	4%	-19%	1%
CCc1ccc(-c2nc(CN3CCC(C(=O)NCCN(CC)c4ccccc4)CC3)c(C)o2)cc1	-7	18%	-3%	-56%	-50%	0%
